Laboratory results as given in ChEMBL document CHEMBL1961873, “Compounds: GSK PKIS; Assays: Nanosyn kinase panel” (2012).

Legend:
[1] = biological target: Mast/stem cell growth factor receptor Kit (Homo sapiens) (UniProt P10721); settings: at 1 µM
[2] = tested on: Mast/stem cell growth factor receptor Kit (Homo sapiens), P10721 [D816V]; settings: at 0.1 µM
[3] = tested on: Mast/stem cell growth factor receptor Kit (Homo sapiens), P10721 [D816V]; settings: at 1 µM
[4] = tested on: Mast/stem cell growth factor receptor Kit (Homo sapiens), P10721 [T670I]; settings: at 0.1 µM
Sequence of Mast/stem cell growth factor receptor Kit (Homo sapiens), P10721 [T670I] (P10721 whole entry T670I): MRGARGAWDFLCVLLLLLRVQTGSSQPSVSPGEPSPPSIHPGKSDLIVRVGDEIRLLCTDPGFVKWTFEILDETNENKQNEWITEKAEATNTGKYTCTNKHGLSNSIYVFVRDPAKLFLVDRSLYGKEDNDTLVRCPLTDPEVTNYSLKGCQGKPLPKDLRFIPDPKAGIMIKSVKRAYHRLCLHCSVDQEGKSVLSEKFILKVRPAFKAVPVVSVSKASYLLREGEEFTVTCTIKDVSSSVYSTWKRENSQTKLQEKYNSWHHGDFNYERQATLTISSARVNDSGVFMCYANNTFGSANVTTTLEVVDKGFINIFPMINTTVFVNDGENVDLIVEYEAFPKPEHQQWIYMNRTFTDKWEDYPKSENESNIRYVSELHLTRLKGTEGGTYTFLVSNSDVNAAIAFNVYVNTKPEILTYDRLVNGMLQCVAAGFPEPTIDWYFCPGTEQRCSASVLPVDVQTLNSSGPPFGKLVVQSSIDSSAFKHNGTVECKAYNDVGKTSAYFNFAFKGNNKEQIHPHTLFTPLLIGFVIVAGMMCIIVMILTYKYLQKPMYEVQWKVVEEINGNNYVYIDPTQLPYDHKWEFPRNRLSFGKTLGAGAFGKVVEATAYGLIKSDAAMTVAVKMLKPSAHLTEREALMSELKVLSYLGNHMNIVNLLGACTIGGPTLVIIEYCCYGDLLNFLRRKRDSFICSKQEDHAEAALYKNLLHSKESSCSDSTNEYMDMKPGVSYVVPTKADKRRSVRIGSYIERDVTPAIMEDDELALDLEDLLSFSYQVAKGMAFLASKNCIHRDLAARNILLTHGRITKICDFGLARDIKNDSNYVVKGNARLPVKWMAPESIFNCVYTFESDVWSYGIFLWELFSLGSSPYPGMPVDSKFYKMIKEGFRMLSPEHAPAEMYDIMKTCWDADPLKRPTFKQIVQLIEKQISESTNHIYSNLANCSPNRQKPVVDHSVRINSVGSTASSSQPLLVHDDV

[5] = tested on: Mast/stem cell growth factor receptor Kit (Homo sapiens), P10721 [T670I]; settings: at 1 µM
[6] = tested on: Mast/stem cell growth factor receptor Kit (Homo sapiens), P10721 [V560G]; settings: at 0.1 µM
Sequence of Mast/stem cell growth factor receptor Kit (Homo sapiens), P10721 [V560G] (P10721 whole entry V560G): as the sequence (P10721 whole entry T670I) above, with V560G, I670T counted along it

[7] = tested on: Mast/stem cell growth factor receptor Kit (Homo sapiens), P10721 [V560G]; settings: at 1 µM
[8] = biological target: Tyrosine-protein kinase Lck (Homo sapiens) (UniProt P06239); settings: at 0.1 µM
Sequence of Tyrosine-protein kinase Lck (Homo sapiens) (P06239 2-509 limits assumed): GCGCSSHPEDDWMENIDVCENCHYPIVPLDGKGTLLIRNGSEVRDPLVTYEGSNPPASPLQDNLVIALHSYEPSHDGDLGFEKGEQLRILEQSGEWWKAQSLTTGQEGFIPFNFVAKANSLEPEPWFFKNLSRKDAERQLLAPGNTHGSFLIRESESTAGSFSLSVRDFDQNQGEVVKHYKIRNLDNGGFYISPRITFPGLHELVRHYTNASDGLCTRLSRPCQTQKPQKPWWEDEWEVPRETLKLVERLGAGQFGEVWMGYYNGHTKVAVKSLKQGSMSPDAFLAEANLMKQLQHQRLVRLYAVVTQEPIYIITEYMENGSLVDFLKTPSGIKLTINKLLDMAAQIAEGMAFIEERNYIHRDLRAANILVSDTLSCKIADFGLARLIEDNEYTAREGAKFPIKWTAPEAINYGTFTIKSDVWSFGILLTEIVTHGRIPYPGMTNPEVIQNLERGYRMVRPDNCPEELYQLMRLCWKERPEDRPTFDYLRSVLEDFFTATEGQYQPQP

[9] = biological target: Tyrosine-protein kinase Lck (Homo sapiens) (UniProt P06239); settings: at 1 µM
[10] = biological target: Leukocyte tyrosine kinase receptor (Homo sapiens) (UniProt P29376); settings: at 0.1 µM
Sequence of Leukocyte tyrosine kinase receptor (Homo sapiens) (P29376 whole entry): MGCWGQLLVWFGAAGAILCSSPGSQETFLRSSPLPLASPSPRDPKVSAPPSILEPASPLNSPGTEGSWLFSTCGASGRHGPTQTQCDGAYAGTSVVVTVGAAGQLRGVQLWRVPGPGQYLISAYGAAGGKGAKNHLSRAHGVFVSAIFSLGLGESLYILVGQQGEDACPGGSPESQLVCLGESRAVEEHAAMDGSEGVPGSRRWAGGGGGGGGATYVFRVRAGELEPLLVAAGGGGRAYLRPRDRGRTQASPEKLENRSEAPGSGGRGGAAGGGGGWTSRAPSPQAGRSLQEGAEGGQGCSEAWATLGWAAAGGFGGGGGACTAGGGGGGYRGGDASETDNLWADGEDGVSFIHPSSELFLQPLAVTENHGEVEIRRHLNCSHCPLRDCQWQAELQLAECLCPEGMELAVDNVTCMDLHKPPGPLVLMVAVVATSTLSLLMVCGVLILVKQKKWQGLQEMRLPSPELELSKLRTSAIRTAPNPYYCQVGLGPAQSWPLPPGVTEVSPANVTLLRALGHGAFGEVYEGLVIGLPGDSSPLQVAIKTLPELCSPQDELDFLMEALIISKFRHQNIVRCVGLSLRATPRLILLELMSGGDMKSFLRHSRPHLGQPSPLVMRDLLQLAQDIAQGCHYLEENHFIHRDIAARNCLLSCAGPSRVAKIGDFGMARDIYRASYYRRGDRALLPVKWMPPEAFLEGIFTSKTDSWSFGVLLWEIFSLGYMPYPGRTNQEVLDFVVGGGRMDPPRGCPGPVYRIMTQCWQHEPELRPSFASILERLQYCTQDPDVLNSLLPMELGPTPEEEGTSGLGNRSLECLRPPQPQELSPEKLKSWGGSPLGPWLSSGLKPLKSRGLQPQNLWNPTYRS

Sequence of Mast/stem cell growth factor receptor Kit (Homo sapiens) (P10721 whole entry): as the sequence (P10721 whole entry T670I) above, with I670T counted along it
Sequence of Mast/stem cell growth factor receptor Kit (Homo sapiens), P10721 [D816V] (P10721 whole entry D816V): as the sequence (P10721 whole entry T670I) above, with I670T, D816V counted along it

SMILES	inhibition [1]	inhibition [2]	inhibition [3]	inhibition [4]	inhibition [5]	inhibition [6]	inhibition [7]	inhibition [8]	inhibition [9]	inhibition [10]
c1ccc(COc2ccc(Nc3ncnc4ccc(-c5ccco5)cc34)cc2)cc1	-0.06%	-2.23%	-0.29%	0.67%	-1.15%	2.08%	1.66%	0.84%	4.49%	0.59%
c1ccc(-c2nc3n(c2-c2ccc4c(c2)OCO4)CCC3)nc1	1.73%	2.63%	0.34%	2.34%	2.64%	-1.47%	-1.27%	0.66%	3.01%	0.09%
COc1cccc(-n2ncc3c(N/N=C/c4ccc(F)cc4)ncnc32)c1	17.1%	7.16%	7.84%	5.29%	5.91%	-0.37%	5.46%	13.5%	45.5%	4.1%
CN(C)CCOc1ccc(-c2nc(-c3ccncc3)c(-c3ccc4c(c3)CC/C4=N\O)[nH]2)cc1	5.36%	1.54%	6.73%	3.27%	9.66%	1.4%	5.96%	2.08%	13.5%	2.54%
COc1ccc(-c2nn3ncccc3c2-c2ccnc(Nc3ccc4c(c3)OCCO4)n2)cc1	85.2%	-1.73%	0.8%	3.74%	34.7%	9.03%	61.7%	34.8%	66.8%	3.69%
COc1ccc(-c2cc(-c3c[nH]nc3-c3ccccn3)ccn2)cc1	9.66%	4.3%	11.7%	4.24%	4.17%	-1.03%	2.87%	2.68%	5.16%	5.4%
CC(C)COC(=O)c1ccc2c(c1)/C(=C/Nc1ccc(S(N)(=O)=O)cc1)C(=O)N2	24.6%	2.4%	35.2%	-2.43%	6.53%	2.21%	5.62%	0.55%	13.9%	0.07%
CCCN1CCC(c2ccc(Nc3nc(Nc4cc(F)ccc4C(N)=O)c4cc[nH]c4n3)c(OC)c2)CC1	23.6%	7.89%	4.96%	4.05%	8.96%	-2.53%	1.43%	2.44%	9.44%	94.6%
CCNC(=O)O[C@H]1CN[C@H](C#Cc2cc3ncnc(Nc4ccc(OCc5cccc(F)c5)c(Cl)c4)c3s2)C1	2.58%	2.43%	3.63%	2.76%	0.45%	0.45%	5%	3.42%	3.76%	3.21%
CCn1c(-c2nonc2N)nc2ccccc21	4.28%	1.78%	-1.08%	2.82%	0.55%	1.72%	1.6%	0.68%	3.03%	5.66%
Fc1ccc(-c2nn3ccccc3c2-c2ccncc2)cc1	12.1%	-1.36%	-0.05%	-0.12%	1.47%	-1.06%	1.71%	1.24%	5.7%	1.27%
CCn1c(-c2nonc2N)nc2cnc(Oc3cccc(NC(=O)c4ccc(N(C)C)cc4)c3)cc21	1.33%	0.14%	-1.44%	0.35%	-0.9%	-2.78%	2.28%	-0.65%	1.33%	1.6%
NC(=O)c1sc(-n2cnc3ccc(C(F)(F)F)cc32)cc1OCc1ccccc1Br	5.18%	5.27%	5.73%	2.58%	3.8%	-0.43%	-0.61%	-0.17%	1.85%	3.16%
CC(C)(CO)CNC(=O)c1ccc2c(c1)/C(=N/Nc1ccc(S(N)(=O)=O)cc1)C(=O)N2	6.13%	-0.32%	9.15%	-1.23%	-1.94%	-0.35%	1.1%	0.12%	3.08%	-1.7%
COc1cc2c(cc1Nc1nc(Nc3ccsc3C(N)=O)c3cc[nH]c3n1)N(C(=O)CN(C)C)CCC2(C)C	67.6%	3.34%	7.2%	5.12%	16.2%	5.02%	17.8%	0.99%	4.76%	95.3%
c1cc(-c2cnn3nc(N4CCOCC4)ccc23)nc(NC2CC2)n1	20.9%	0.53%	4.82%	7.12%	3.28%	4.27%	5%	1.31%	3.4%	2.15%
COc1ccc2c(-c3ccnc(Nc4cccc(OC(F)(F)F)c4)n3)cnn2n1	45.9%	7.04%	6.99%	2.93%	11.2%	-0.57%	5.63%	1.54%	5.72%	3.12%
